In the supplement of paper PMC7411054:

Experiments:
Conditions in all cases: treatment time: 24 h
[1] = test system: A549-ACTB-RAB5A; assay: lowest phenotypically active concentration; higher = less potent
How it was run: (§1)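 Cells from fifteen gene-edited reporter lines (A549, HepG2 and WPMY1) were treated for 24 h at 0.3, 1, 3 or 9 µM and imaged live, four wells per condition. Features were normalised per well to solvent control wells. A condition deviated if ≥3 of 4 wells passed the 95th percentile of control Euclidean distances and was reproducible if its median replicate Pearson correlation beat the 95th percentile of non-replicates; phenotypic activity needed both.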

[2] = test system: A549-GM130-SQSTM1; assay: as above
How it was run: as §1

[3] = test system: A549-TUBA1B-RELA; assay: as above
How it was run: as §1

[4] = test system: HepG2-ACTB-RAB5A; assay: as above
How it was run: as §1

[5] = test system: WPMY1-GM130-SQSTM1; assay: as above
How it was run: as §1

[6] = test system: A549-ACTB-RAB5A; assay: phenotypically active (imaging signature differs from DMSO and reproducible) at any of 0.3-9 uM (binary (1 = active, 0 = inactive)); higher = active
How it was run: as §1

[7] = test system: A549-CANX-COX4; assay: as above
How it was run: as §1

[8] = test system: A549-GM130-SQSTM1; assay: as above
How it was run: as §1

[9] = test system: A549-TP53BP1-CLTA; assay: as above
How it was run: as §1

[10] = test system: A549-TUBA1B-RELA; assay: as above
How it was run: as §1

[11] = test system: HepG2-ACTB-RAB5A; assay: as above
How it was run: as §1

[12] = test system: HepG2-CANX-COX4; assay: as above
How it was run: as §1

[13] = test system: HepG2-GM130-SQSTM1; assay: as above
How it was run: as §1

[14] = test system: HepG2-TP53BP1-CLTA; assay: as above
How it was run: as §1

[15] = test system: HepG2-TUBA1B-RELA; assay: as above
How it was run: as §1

[16] = test system: WPMY1-ACTB-RAB5A; assay: as above
How it was run: as §1

[17] = test system: WPMY1-CANX-COX4; assay: as above
How it was run: as §1

[18] = test system: WPMY1-GM130-SQSTM1; assay: as above
How it was run: as §1

[19] = test system: WPMY1-TP53BP1-CLTA; assay: as above
How it was run: as §1

[20] = test system: WPMY1-TUBA1B-RELA; assay: as above
How it was run: as §1

O=C(CCCN1CCC(O)(c2ccc(Cl)cc2)CC1)c1ccc(F)cc1 [haloperidol]
9 µM: lowest phenotypically active concentration [2] | lowest phenotypically active concentration [3] | lowest phenotypically active concentration [4] | lowest phenotypically active concentration [5]
active: phenotypically active [6] 1 | phenotypically active [8] 1 | phenotypically active [10] 1 | phenotypically active [11] 1 | phenotypically active [13] 1 | phenotypically active [14] 1 | phenotypically active [15] 1 | phenotypically active [18] 1
3 µM: lowest phenotypically active concentration [1]
inactive: phenotypically active [7] 0 | phenotypically active [9] 0 | phenotypically active [12] 0 | phenotypically active [16] 0 | phenotypically active [17] 0 | phenotypically active [19] 0 | phenotypically active [20] 0

CC(CN(C)C)CN1c2ccccc2Sc2ccccc21.CC(CN(C)C)CN1c2ccccc2Sc2ccccc21 (stereo not drawn) [alimemazine]
inactive: phenotypically active [7] 0 | phenotypically active [9] 0 | phenotypically active [12] 0 | phenotypically active [17] 0 | phenotypically active [19] 0
active: phenotypically active [6] 1 | phenotypically active [8] 1 | phenotypically active [10] 1 | phenotypically active [11] 1 | phenotypically active [13] 1 | phenotypically active [14] 1 | phenotypically active [15] 1 | phenotypically active [16] 1 | phenotypically active [18] 1 | phenotypically active [20] 1
≤ 0.3 µM: lowest phenotypically active concentration [5]
9 µM: lowest phenotypically active concentration [1] | lowest phenotypically active concentration [2] | lowest phenotypically active concentration [3] | lowest phenotypically active concentration [4]

CN1CCC(CN2c3ccccc3Sc3ccccc32)C1 (stereo not drawn) [methdilazine]
inactive: phenotypically active [7] 0 | phenotypically active [9] 0 | phenotypically active [12] 0
active: phenotypically active [6] 1 | phenotypically active [8] 1 | phenotypically active [10] 1 | phenotypically active [11] 1 | phenotypically active [13] 1 | phenotypically active [14] 1 | phenotypically active [15] 1 | phenotypically active [16] 1 | phenotypically active [17] 1 | phenotypically active [18] 1 | phenotypically active [19] 1 | phenotypically active [20] 1
9 µM: lowest phenotypically active concentration [1] | lowest phenotypically active concentration [4]
3 µM: lowest phenotypically active concentration [2] | lowest phenotypically active concentration [3] | lowest phenotypically active concentration [5]

CC(=O)O[C@@H]1C[C@H]2C(C)(C)C(=O)C=C[C@]2(C)[C@H]2CC[C@@]3(C)[C@H](c4ccoc4)OC(=O)[C@H]4O[C@]43[C@@]21C [gedunin]
active: phenotypically active [6] 1 | phenotypically active [8] 1 | phenotypically active [10] 1 | phenotypically active [12] 1 | phenotypically active [13] 1 | phenotypically active [14] 1 | phenotypically active [15] 1 | phenotypically active [16] 1 | phenotypically active [17] 1 | phenotypically active [18] 1
9 µM: lowest phenotypically active concentration [2] | lowest phenotypically active concentration [3] | lowest phenotypically active concentration [5]
inactive: phenotypically active [7] 0 | phenotypically active [9] 0 | phenotypically active [11] 0 | phenotypically active [19] 0 | phenotypically active [20] 0
3 µM: lowest phenotypically active concentration [1]

Cc1cc2nc(NCCCO)n(CC(=O)c3cc(C(C)(C)C)c(O)c(C(C)(C)C)c3)c2cc1C
3 µM: lowest phenotypically active concentration [1] | lowest phenotypically active concentration [2]
9 µM: lowest phenotypically active concentration [3] | lowest phenotypically active concentration [4]
active: phenotypically active [6] 1 | phenotypically active [8] 1 | phenotypically active [10] 1 | phenotypically active [11] 1 | phenotypically active [15] 1
inactive: phenotypically active [7] 0 | phenotypically active [9] 0 | phenotypically active [12] 0 | phenotypically active [13] 0 | phenotypically active [14] 0 | phenotypically active [16] 0 | phenotypically active [17] 0 | phenotypically active [18] 0 | phenotypically active [19] 0 | phenotypically active [20] 0
